Source: PubChem BioAssay (National Center for Advancing Translational Sciences (NCATS))
DT40 TDP1 CPT = growth inhibition of DT40 Tdp1-/-;hTDP1 cells with camptothecin (screen for TDP1 inhibitors). chicken DT40 Tdp1-/-;hTDP1 cells + 20 nM CPT, ATP luminescence, 48 h. Potency, µM (doses to about 46.2 µM), inactives show top-dose activity change, negative = growth inhibition, most hits filed as inhibitors. 420,000 tested, 12% active. AID 686979; note: % is set by controls: 0 for no effect and ±100 for the full control effect; nearly all actives have a fitted effect of over 55% in size
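Chicken DT40 Tdp1-/- cells stably complemented with human TDP1 were seeded at 400 cells/well in medium containing 20 nM camptothecin, exposed to pin-transferred compounds, and grown at 37 °C for at least 48 hr. Viability was read as ATP luminescence.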
TDP1 block = blocks human tyrosyl-DNA phosphodiesterase 1; Q9NUW8; recombinant TDP1, AlphaScreen DNA substrate cleavage; Potency, µM (top dose mostly 130 µM), inactives show top-dose activity change, negative = inhibition, hits mostly inhibitors; 350,000 tested, 0.28% active; AID 485290; note: % is set by controls: 0 for no effect and ±100 for the full control effect; nearly all actives have a fitted effect of over 40% in size
Target sequence (Q9NUW8 whole entry, looked up): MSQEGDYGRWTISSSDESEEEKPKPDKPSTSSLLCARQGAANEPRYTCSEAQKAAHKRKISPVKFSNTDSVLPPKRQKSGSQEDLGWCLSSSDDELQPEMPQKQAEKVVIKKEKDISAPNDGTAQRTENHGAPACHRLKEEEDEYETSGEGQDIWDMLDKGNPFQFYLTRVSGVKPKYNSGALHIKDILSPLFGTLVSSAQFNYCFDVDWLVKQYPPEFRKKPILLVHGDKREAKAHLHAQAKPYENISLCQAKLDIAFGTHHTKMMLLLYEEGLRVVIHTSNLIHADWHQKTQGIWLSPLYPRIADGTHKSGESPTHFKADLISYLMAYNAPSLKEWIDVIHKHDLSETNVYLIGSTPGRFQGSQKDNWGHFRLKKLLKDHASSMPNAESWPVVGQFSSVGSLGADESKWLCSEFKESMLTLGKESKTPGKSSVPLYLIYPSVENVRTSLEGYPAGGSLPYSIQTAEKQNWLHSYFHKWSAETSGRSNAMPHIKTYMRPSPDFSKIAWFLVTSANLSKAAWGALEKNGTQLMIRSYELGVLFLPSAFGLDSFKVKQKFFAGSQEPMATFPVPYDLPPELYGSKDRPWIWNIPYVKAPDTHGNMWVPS
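Recombinant E. coli-expressed Tdp1 (1 nM) preincubated with compound 15 min at RT, then 5'-biotin/3'-phosphotyrosine-FITC DNA substrate (15 nM) added for 5 min. AlphaScreen beads (10 ug/ml) added, 10 min RT; tyrosine-FITC cleavage read as signal loss.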
DT40 TDP1 no CPT = qHTS for Inhibitors of human tyrosyl-DNA phosphodiesterase 1 (TDP1): qHTS in cells in absence of CPT. DT40 Tdp1-/- hTDP1 cells, no CPT, ATP luminescence, 48 h. Potency, µM (titrated, usually from 46.2 µM), without a hit: at the highest dose activity change, negative = growth inhibition, hits mostly inhibitors. 420,000 tested, 15% active. AID 686978, 2013; note: % is set by controls: 0 for no effect and ±100 for the full control effect; nearly all actives have a fitted effect of over 55% in size
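Camptothecin absent (DMSO only). Human TDP1-complemented DT40 knockout cells, 400 cells/well, 37 °C for minimum 48 hr; ATP measured via CellTiter-Glo, 30 min dark incubation, luminescence.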
ClpP mod = qHTS Assay for Activators of ClpP; 340,000 tested, 1.9% active; ATP-dependent Clp protease proteolytic subunit (Bacillus subtilis (strain 168)), P80244; Potency, µM (titrated, usually from 57.5 µM), for the others: at the top dose activity change, negative = active; purified B. subtilis ClpP, FRET peptide cleavage, 20 min; active = well fitted falling curve with a large enough effect; inconclusive = small, poorly fitted or top-dose-only effect; inactive = no such curve, though single readings can be large or run the other way; note: the source files actives as falling curves though it sought activators and does not explain the sign; nearly all actives have a fitted effect of over 65% in size
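Buffer: 100 mM Tris/HCl pH8, 100 mM KCl, 0.05% low protease BSA, 2.5% glycerol, 0.01% Tween-20. ClpP 10 microg/mL final; 20 min RT; delta FRET normalized to ADEP and DMSO controls.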
Numbers without * were called inactive; ? = inconclusive; · = no result given; [ ] = another dose, or the depositor's remark. Rows were chosen to be rich in hits. Some 17% of all compounds tested hit in one or more screens of this group. Unless noted, calls come from the whole dose curve; as a rule, active = well fitted curve in the direction sought with a large enough effect; inconclusive = small, poorly fitted or top-dose-only effect, or another doubt; inactive = no such curve, though single readings can be large; an effect the other way counts as inactive or inconclusive. Potency is the fitted concentration of half-maximal effect.

SMILES	DT40 TDP1 CPT	TDP1 block	DT40 TDP1 no CPT	ClpP mod
CC(=O)Nc1cc(-c2ccc(N3CCN(C)CC3)cc2)cn2c(-c3cccc(C(C)=O)c3)cnc12	?	·	?	-1%
Cc1ccc(Oc2nnc(-c3ccc(C)cc3)c3ccccc23)cc1	21µM*	0%	15µM*	1%
COc1ccc(NC(C)C(=O)N/N=C/c2ccccc2OCc2ccc(Br)cc2)cc1 (centres undefined)	?	12%	22µM*	0%
CCOc1ccc(CC(=O)NCCS(=O)(=O)N2CCN(c3ccccc3OC)CC2)cc1	12µM*	-2%	21µM*	-2%
CC(C)c1ccc(Nc2cc(C(=O)NCc3cccs3)c3ccccc3n2)cc1	?	5%	?	4%
Cc1ccc(CN(Cc2ccco2)C(=O)c2ccccc2Cl)o1	23µM*	12%	?	2%
CCCCN(C)C(=O)C1CCN(Cc2ccc(OCc3ccccc3)cc2)CC1	?	-8%	16µM*	0%
Clc1c2c(nc3ccccc13)CCC2	-23%	·	2%	1%
CCOC(=O)c1cccc(NC(=O)Cn2c(=O)nc(-c3ccccc3F)c3cc(Cl)ccc32)c1	?	6%	?	-10%
CC1CN(C(=O)c2cccc(Oc3ccccc3)c2)CC(C)O1 (centres undefined)	?	2%	?	0%
O=C(O)c1cccc(CN2C(=O)SC(Nc3cccc4ccccc34)C2=O)c1 (centres undefined)	14%	0%	9%	0%
O=[N+]([O-])c1cccc(-c2nnc(SCc3cccnc3)o2)c1	-6%	6%	3%	1%
N#CC1=C(N)SC(N)=C(C#N)C1Cc1ccccc1	?	4%	-12%	-22%
O=c1nc2ccccc2c2n1CC(CN1CCN(c3ccc(F)cc3)CC1)N2 (centres undefined)	1%	0%	?	-4%
Cc1cccc(OCC(=O)NCCc2nc3ccccc3[nH]2)c1C	?	·	?	-5%
CC=Cc1cc(OC)c2c(c1)C(C)C(c1ccc(O)c(OC)c1)O2 (centres undefined)	?	·	?	0%
CCOc1ccccc1NC(=O)N1CCC(N2CCN(Cc3ccccc3)C(=O)C2=O)CC1	-16%	4%	2%	0%
Cc1ccc(-n2nc3c(=O)n(CCCC(=O)NCC(C)c4ccccc4)nc(C)c3c2C)cc1 (centres undefined)	?	6%	15µM*	0%
CCC(=O)N1CCc2cc(S(=O)(=O)NC(Cc3ccccc3)C(=O)Nc3ccc(Cl)cc3)ccc21 (centres undefined)	?	5%	?	-1%
CC(NC(=O)CNC(=O)c1ccccc1Br)c1cccs1 (centres undefined)	7%	-1%	0%	·
Cc1nn(Cc2ccccc2)c(C)c1C(=O)NCCN1C(=O)S/C(=C\c2ccccc2)C1=O	21µM*	-5%	?	29%
Cc1ccc2c(C)c(C(=O)N3CCN(c4cnccn4)CC3)oc2c1C	?	8%	18µM*	-26%
CCOc1ccc2oc(C(=O)N(Cc3nnc(-c4ccccc4Cl)o3)C3CC3)c(C)c2c1	?	·	23µM*	?
CC(=O)N(CC(O)CN(C(C)=O)c1c(I)c(C(=O)NCC(O)CO)c(I)c(C(=O)NCC(O)CO)c1I)c1c(I)c(C(=O)NCC(O)CO)c(I)c(C(=O)NCC(O)CO)c1I (centres undefined)	-7%[21.1 µM]	·	-9%[21.1 µM]	·
Cc1c(Cl)cccc1NC(=O)CCC(=O)NNC(=O)c1ccccc1Cl	1%	4%	-6%	0%
SMILES	DT40 TDP1 CPT	TDP1 block	DT40 TDP1 no CPT	ClpP mod
CCOc1ccc(S(=O)(=O)NCc2ccc(F)cc2)c2cccnc12	-23%	4%	-28%	25µM*
O=C(c1cnc2n(c1=O)CCS2)N(c1ccccc1)C1CCCCC1	?	7%	?	-1%
Cc1ccccc1COc1cccn2c(N(C)C(=O)CCC3CCCC3)c(C)nc12	?	·	23µM*	-3%
COc1cccc(NC(=O)c2cc(-c3ccc(OC)cc3OC)nc3ccccc23)c1	?	·	?	-29%
O=C(NC(=S)Nc1ccccc1N1CCOCC1)c1ccc(-c2ccccc2F)o1	13µM*	1%	23µM*	·
Cc1cc(C(=O)CSc2nnc(-c3cccnc3)n2-c2ccccc2F)c(C)n1CC1CCCO1 (centres undefined)	-24%	-12%	23µM*	-3%
COC(=O)[C@@]1(C(C)C)N=C(c2cc(OC)c(OC)c(OC)c2)[C@]2(O1)C(=O)N(Cc1ccc(OC)cc1)c1ccc(Br)cc12	6%	·	1%	-5%
Cc1ccc(/C=N/n2cnc3sc4c(c3c2=O)CCCC4)o1	-21%	2%	-18%	-3%
Cc1ccc(NS(=O)(=O)c2c(C(=O)N3CCC(C)CC3)c(C)n(C)c2C)cc1Cl	?	9%	?	0%
Cc1ccc(C(=O)COC(=O)CN2C(=O)C3C4CCC(C4)C3C2=O)cc1[N+](=O)[O-] (centres undefined)	?	3%	?	-1%
Cn1cc(-c2ccc(C(=O)Nc3cccc(Oc4ccccc4)c3)c3occc23)cn1	0%	·	?	22µM*
Cc1cc(C)cc(OCC(=O)NNC(=O)CC(C)c2ccccc2)c1 (centres undefined)	-23%	·	-30%	-1%
COCCn1c(C(C)C)nc2ccccc21	-3%	·	6%	0%
CN1CCN(NC(=O)c2cc(Br)ccc2Cl)CC1	-14%	3%	-5%	·
Ic1ccc(Nc2nc(NCCN3CCOCC3)nc(N3CCOCC3)n2)cc1	5µM*	·	2.8µM*	1%
Oc1ccc(-c2cn3c(n2)SCC3)cc1	-18%	7%	-22%	-4%
CN(Cc1ccc2c(c1)OCO2)C(=O)c1cc(-c2ccccc2)c(N2CCOCC2)s1	?	4%	?	?
CCOC(=O)c1ccc2c(c1)N(Cc1cc(C)ccc1C)C(=O)c1ccccc1S2(=O)=O	?	-11%	16µM*	-3%
CN1C(=O)c2ccc(NC(=S)NC(=O)C(C)(C)C)cc2C1=O	-2%	3%	-3%	6%
